Experimental data as given in the supplement of paper PMC11732987, “Enantioselective OTUD7B fragment discovery through chemoproteomics screening and high-throughput optimisation” (Communications Chemistry, 2025).

Each compound was assayed against T1, VCPIP1 (UniProt Q96JH7) (assay: log2 ratio of Biotin-Ahx-Ub-VS probe labelling (fragment/DMSO); higher = less target engagement (more negative = stronger competition), active = hit call of the paper (q ≤ 0.05, log2 ratio ≤ -1)). Settings: compound concentration: 200 uM; treatment time: 3 h.
T1 sequence (whole entry): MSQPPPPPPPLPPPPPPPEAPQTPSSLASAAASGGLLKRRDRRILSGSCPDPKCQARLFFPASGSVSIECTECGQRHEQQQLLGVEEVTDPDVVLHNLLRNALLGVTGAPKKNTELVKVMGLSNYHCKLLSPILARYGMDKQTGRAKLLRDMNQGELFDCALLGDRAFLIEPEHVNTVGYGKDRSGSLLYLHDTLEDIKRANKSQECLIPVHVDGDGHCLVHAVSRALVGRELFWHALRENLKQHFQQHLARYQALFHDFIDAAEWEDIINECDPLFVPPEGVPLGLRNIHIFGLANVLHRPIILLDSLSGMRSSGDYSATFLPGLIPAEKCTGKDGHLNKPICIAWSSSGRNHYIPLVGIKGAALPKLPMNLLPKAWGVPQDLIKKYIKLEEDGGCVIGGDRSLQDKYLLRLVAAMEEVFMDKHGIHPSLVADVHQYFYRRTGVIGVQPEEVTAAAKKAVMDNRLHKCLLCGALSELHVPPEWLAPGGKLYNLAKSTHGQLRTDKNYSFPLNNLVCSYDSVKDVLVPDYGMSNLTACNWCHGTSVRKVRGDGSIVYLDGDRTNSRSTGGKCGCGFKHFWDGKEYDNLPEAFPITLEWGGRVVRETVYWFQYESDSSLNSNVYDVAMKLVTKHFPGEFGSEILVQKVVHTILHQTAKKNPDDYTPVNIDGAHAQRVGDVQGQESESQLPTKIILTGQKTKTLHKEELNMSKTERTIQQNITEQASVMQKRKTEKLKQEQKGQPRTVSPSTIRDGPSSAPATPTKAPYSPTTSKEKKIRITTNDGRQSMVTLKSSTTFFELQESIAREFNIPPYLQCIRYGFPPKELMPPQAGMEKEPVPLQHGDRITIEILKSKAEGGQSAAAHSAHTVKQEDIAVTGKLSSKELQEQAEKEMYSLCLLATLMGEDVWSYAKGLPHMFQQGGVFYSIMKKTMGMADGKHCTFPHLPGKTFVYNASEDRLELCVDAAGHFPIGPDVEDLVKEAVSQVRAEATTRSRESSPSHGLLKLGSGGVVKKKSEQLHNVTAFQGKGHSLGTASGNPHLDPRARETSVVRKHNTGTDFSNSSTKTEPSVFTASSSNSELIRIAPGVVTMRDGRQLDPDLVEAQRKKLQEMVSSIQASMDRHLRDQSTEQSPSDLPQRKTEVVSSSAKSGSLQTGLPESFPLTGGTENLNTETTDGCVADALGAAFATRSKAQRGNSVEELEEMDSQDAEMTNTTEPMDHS
Method: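 Competitive ABPP in HEK293T cell lysate. Lysates were treated with each chloroacetamide fragment at 200 µM for 3 h, then with Biotin-Ahx-Ub-VS (0.5 µM, 1 h), NeutrAvidin-enriched and analysed by diaPASEF LC-MS/MS. Protein LFQ was median-normalised; average log2 ratio is fragment/DMSO from an unpaired t-test (n=3 treated, n=44 DMSO). Hits: q ≤ 0.05, log2 ratio ≤ -1, unique peptides ≥ 2.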

log2 ratio of Biotin-Ahx-Ub-VS probe labelling, inactive:
O=C(CCl)NCCc1ccc(F)cc1 -0.91
Cc1ncc2c(n1)CCN(C(=O)CCl)C2 0.323
O=C(CCl)Nc1cccc(C(=O)N2CCSCC2)c1 -2.83
Cc1ccccc1C1(CNC(=O)CCl)CCOCC1 -0.843
O=C(CCl)NC1CCN(C(=O)C2CCCCC2)CC1 -0.826
Cc1cc(C(=O)NC2CCN(C(=O)CCl)CC2)no1 -0.548
O=C(CCl)NCc1noc(C2CC2)n1 -0.61
COCC[C@@H](NC(=O)CCl)c1ccccc1 -0.654
CCC(NC(=O)CCl)c1ccc(Cl)cc1 (stereo not given) -0.836
Cc1nc(CC2CCN(C(=O)CCl)CC2)no1 -0.733
CNC(=O)Cn1cc(NC(=O)CCl)cn1 -0.495
CCN(C(=O)CCl)C1CCCCC1 -0.114
O=C(CCl)NC1(c2ccc3c(c2)OCCO3)CCCC1 -0.7
Cc1ncsc1CCNC(=O)CCl 0.0583
Cl.O=C(CCl)N1CCn2cncc2C1 -0.196
CCN(C(=O)CCl)C1CCS(=O)(=O)C1 (stereo not given) 0.0777
O=C(CCl)N1CCC(=C(F)CO)C1 -0.129
O=C(CCl)NCCC1=CCCCC1 -0.647
CCC1c2ccsc2CCN1C(=O)CCl (stereo not given) -0.892
CC1(NC(=O)CCl)CCS(=O)(=O)C1 (stereo not given) -0.848
Cc1cccc(NC(=O)[C@@H]2CCCN2C(=O)CCl)n1 -0.551
Cl.O=C(CCl)N1CCc2ncncc2C1 -0.0226
Cc1noc(N2CCN(C(=O)CCl)CC2)n1.Cl 0.15
O=C(CCl)N1CCC(C(O)c2ccc(F)cc2)CC1 (stereo not given) -0.764

log2 ratio of Biotin-Ahx-Ub-VS probe labelling, active:
Cl.Cn1nccc1C(NC(=O)CCl)c1ccccc1 (stereo not given) -1.2
COc1cc(Cl)c(C)cc1NC(=O)CCl -1.24
O=C(CCl)NCCc1cccc2ccccc12 -1.04
CN(C)S(=O)(=O)c1ccccc1CNC(=O)CCl -1.15
O=C(CCl)Nc1ccc(N2CCCC2=O)cc1 -1.2
Cc1ccc(CC(NC(=O)CCl)c2ccccn2)cc1.Cl (stereo not given) -1.64
O=C(CCl)NCc1ccc2c(c1)OCO2 -2
CC(NC(=O)CCl)c1cnn(C2CC2)c1 (stereo not given) -1.15
NS(=O)(=O)c1ccc(Cl)c(NC(=O)CCl)c1 -2.53
COc1ccc(Cl)cc1NC(=O)CCl -1.52
Cl.O=C(CCl)NCCN1CCc2ccccc21 -1.9
Cl.O=C(CCl)N1CC(c2ccc(Br)cn2)C1 -1.3
O=C(CCl)NCCc1ccc2c(c1)OCCO2 -2.55
O=C(CCl)N1CC=C(c2c[nH]c3ccccc23)CC1 -2.41
Cc1ccc2nnc(CNC(=O)CCl)n2c1 -1.34
CC(NC(=O)CCl)c1cccc2ccccc12 (stereo not given) -1.05
